Hits are enriched below; roughly 0.5% of the tested compounds scored in any of these assays.
E coli growth-1: E. coli V3065 growth inhibition, primary screen, counter-screen for AddAB inhibitor project, absorbance, OD600. 18 h. inhibition, % at 11.9 µM. actives 0.27% (n = 330,000);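 active means inhibition above the campaign's mean inhibition across all tested compounds plus 3 SD, cut at about 9.9% in these data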;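 further: uninfected addAB+ strain grown without phage in ampicillin broth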
phage Ecoli inh: growth loss of phage-infected E. coli, primary screen, RecBCD inhibitor project, absorbance, with phage, HTS; AID 651602, 2012; actives 0.26% (n = 360,000); inhibition, % at 11.9 µM; in the data active means inhibition above about 11%
AddAB inh: growth inhibition of E. coli expressing H. pylori AddAB, primary screen, AddAB inhibitor project, absorbance; inhibition, % at 11.9 µM; actives 0.29% (n = 330,000); in the data active means inhibition above about 12%
Tat transport: E. coli Tat export inhibitors, primary screen, MC4100, TorA-mCherry reporter, fluorescence, single point. AID 488895, 2010. inhibition, % at 10 µM. actives 0.036% (n = 340,000);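 active means mean replicate inhibition at least 50% and at least half of replicates individually reaching 50%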;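 further: exported cargo escapes ClpAP degradation while cytoplasmic cargo is degraded and loses fluorescence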
E coli growth-2: E. coli growth inhibition, primary screen, OD600. Escherichia coli growth, 23 h; active compounds read low. OD600 absorbance (no concentration beside the values). actives 0.21% (n = 330,000). AID 1053175, 2014;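 active means OD600 absorbance below the run mean of sample wells minus 3.6 SD, in any replicate, cut at about 0.56 in these data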
AddAB confirm: growth loss of phage-infected E. coli expressing H. pylori AddAB, confirmation, AddAB inhibitor project, absorbance, E. coli V3065, T4 phage, triplicate. shares compounds with AddAB inh. actives 64% (n = 880). OD; T4 phage with gene 2 nonsense mutations. AID 488942, 2010. inhibition, % at 11.9 µM;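 active means mean inhibition above a set limit taken from the earlier primary screen, cut at about 13% in these data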;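 further: higher means less bacterial growth since AddAB block lets phage replicate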
RecBCD counter: growth loss of RecBCD+ E. coli with mutant T4 phage, counter-screen for AddAB inhibitor project, absorbance, V66 E. coli | shares compounds with AddAB inh | OD growth | inhibition, % at 11.9 µM | actives 73% (n = 880);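 active means mean inhibition above the mean of solvent-only control wells plus 3 SD, cut at about 4% in these data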;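 further: optical density read after an 18 h incubation at 37 °C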
bact viab count: bacterial viability inhibition counter-screen, confirmation, counter-screen for AddAB inhibitor project, absorbance. inhibition, % at 11.9 µM. actives 35% (n = 880). absorbance (AddAB counterscreen). shares compounds with AddAB inh; in the data active means inhibition above about 25%
Hits are given with their value; - = inactive; . = no result shown.

SMILES	E coli growth-1	phage Ecoli inh	AddAB inh	Tat transport	E coli growth-2	AddAB confirm	RecBCD counter	bact viab count
O=[N+]([O-])c1ccc(SNc2ccccc2)c([N+](=O)[O-])c1	.	-	.	-	.	.	.	.
CCn1cc(C(=O)NCc2cccc(F)c2)c(=O)c2cc(F)c(N3CCN(C(=O)c4ccco4)CC3)cc21	70	-	95	-	0.41	98	-	62
Oc1c(C(Nc2nccs2)c2ccc(C(F)(F)F)cc2)ccc2cccnc12 (stereo not drawn)	.	-	.	-	-	.	.	.
Oc1ccc(/C=N/N=C/c2ccc(O)c(O)c2)cc1O	-	-	34.5	-	.	-	-	-
O=C(Nc1ccc(Cl)c(C(F)(F)F)c1)c1ccco1	-	-	-	-	-	.	.	.
CCn1cc(C(=O)NCc2ccccn2)c(=O)c2cc(F)c(N3CCN(C)CC3)cc21	93.4	-	98.3	-	.	99.4	15.9	98.2
CC(NC(=O)c1nc[nH]c1C(=O)NC(C)C(=O)OCc1ccccc1)C(=O)OCc1ccccc1 (stereo not drawn)	.	.	.	.	-	.	.	.
COc1ccc(C(=O)C2CC[C@](C)(C(=O)O)C2(C)C)cc1 (stereo partly drawn)	.	.	.	.	-	.	.	.
CCCCCCCCN1C(CC(=O)OCC)c2cc(F)ccc2S1(=O)=O (stereo not drawn)	.	.	.	.	-	.	.	.
Cc1ccc(NC=C(C#N)c2ccsc2)cc1	.	.	.	.	-	.	.	.
O=C(Nc1ccc(Cl)cc1)ON=C1CCCC1	-	-	23.0	-	-	-	-	-
O=[N+]([O-])c1ccc(/C=[N+](\[O-])[C@@H]2CCCC[C@@H]2/[N+]([O-])=C/c2ccc([N+](=O)[O-])o2)o1	-	-	-	-	-	.	.	.
C=C(C)C1CC[C@]2(C(=O)O)CC[C@]3(C)C(CCC4[C@@]5(C)CCC(O)C(C)(C)C5CC[C@]43C)C12 (stereo partly drawn)	.	.	.	.	-	.	.	.
CCC(=O)NC(c1ccc(C)cc1)c1cc([N+](=O)[O-])c2cccnc2c1O (stereo not drawn)	-	-	-	-	-	.	.	.
CCn1cc(C(=O)N2CCN(c3ccc([N+](=O)[O-])cc3)CC2)c(=O)c2ccc(C)nc21	-	-	-	-	-	.	.	.
COc1cc(/C=N\NC(=O)c2ccc(Cn3cc(Br)c([N+](=O)[O-])n3)o2)cc(OC)c1O	23.2	-	44.5	-	.	52.1	5.6	38.8
O=C(c1ccc([N+](=O)[O-])o1)N1CCOCC1	11.3	-	16.9	-	-	64.2	8.5	-
Cc1nn(C)c(Cl)c1S(=O)(=O)NC(c1ccccc1)[C@]1(C)CC1C(C)C(=O)Nc1ccc2ccccc2c1 (stereo partly drawn)	.	.	.	.	-	.	.	.
Cc1nc2ccccn2c1C(O)=C1C(=O)C(=O)N(CCCn2ccnc2)C1c1ccncc1 (stereo not drawn)	.	.	.	.	-	.	.	.
CN(C)C(=O)c1cc(Cl)ccc1Sc1cc(Cl)ccc1Cl	-	-	-	-	-	.	.	.
O=C(N/N=C/c1cc([N+](=O)[O-])ccc1O)c1cccc2cc[nH]c12	10.2	-	14.2	-	.	-	7.0	-
CC1(C)CC2C3=CCC4[C@@]5(C)CCC(O)[C@@](C)(CO)C5CC[C@@]4(C)[C@]3(C)CC(O)[C@@]2(CO)C(O)C1O (stereo partly drawn)	.	.	.	.	-	.	.	.
S=c1nc[nH]c2c1ncn2C1CCCO1 (stereo not drawn)	22	-	26	-	.	-	-	-
COc1ccc(NC(=O)Nc2ccc3c(c2)CC(=O)N(C(C)CO)CC(C)C(CN(C)C(=O)Nc2ccccc2)O3)cc1 (stereo not drawn)	.	.	.	.	-	.	.	.
O=C(O)c1nnn(-c2cc(C(F)(F)F)cc(C(F)(F)F)c2)c1-c1ccccc1	-	-	18.6	-	-	-	-	-
SMILES	E coli growth-1	phage Ecoli inh	AddAB inh	Tat transport	E coli growth-2	AddAB confirm	RecBCD counter	bact viab count
CN=c1c([N+](=O)[O-])nn(-c2ccc3c(c2)OCCO3)n1O	19.4	-	21.2	-	-	30.9	9.9	30.7
CC1=C(C(=O)OCC2CCCO2)C(c2coc3ccc(Cl)cc3c2=O)C2=C(CCCC2=O)N1 (stereo not drawn)	-	-	-	-	-	.	.	.
CCCCC(CC)CN=C(N)NC(N)=NCCCCCCN=C(N)NC(N)=NCC(CC)CCCC (stereo not drawn)	101	.	98	76	.	104	73	98
CCCn1c(NC(=O)c2ccc([N+](=O)[O-])o2)nc2ccccc21	-	-	15	-	-	58	4.7	-
Cc1ccc(Cn2c(C)c3cnn(CC(=O)NC4CCCC4)c(=O)c3c2C)cc1	86.5	-	98.9	-	-	-	-	-
O=[N+]([O-])c1ccc(C=NNC(=S)Nc2ccccc2F)o1	.	.	.	.	-	.	.	.
CC(O)C1CCC2C3CCC4CC(O)CC[C@]4(C)C3C(=NO)C[C@]12C (stereo partly drawn)	.	.	.	.	-	.	.	.
Cc1ccc(NC(=O)CCNC(=O)c2ccco2)cc1	-	-	14.6	-	-	-	-	-
CCc1ccc(C(=O)/C=C/Nc2ccc(S(=O)(=O)Nc3onc(C)c3C)cc2)cc1	-	-	14	-	-	-	-	-
Cc1cc(C(C)(C)C)cc(C)c1CC1=NCCN1	10.0	-	14	-	-	53	-	-
CC1=NN(C(N)=S)C(=O)C1N=Nc1c(Br)cc(Br)cc1Br (stereo not drawn)	13.5	-	13.5	-	.	26.3	13.5	25.7
CCOC(=O)N1CCN(C(=O)CCCn2c(=S)[nH]c3ccsc3c2=O)CC1	24	-	25	-	-	-	-	-
COc1ccc2c(c1)C1C(CO2)C(c2ccccc2)[C@]2(C)C(=O)Nc3cc(OC)c(OC)cc3C(=O)N12 (stereo partly drawn)	.	.	.	.	-	.	.	.
CCOC(=O)N1CCN(c2cc(=O)n(-c3ccc(C)cc3)c(=O)[nH]2)CC1	22.0	-	97.3	-	-	-	-	-
O=c1c2ccccc2nc(/C=C/c2ccc([N+](=O)[O-])o2)n1CCCO	20.0	-	31.1	-	-	97.6	10.8	41.2
CCCS(=O)(=O)N1CCC(C(=O)NCc2ccccc2Cl)CC1	-	-	12.3	-	-	13.7	5.8	-
CC1CN(C(C)CO)C(=O)c2cccc(NS(=O)(=O)c3ccccc3)c2OC1CN(C)CC1CC1 (stereo not drawn)	.	.	.	.	-	.	.	.
COCC1CCN(Cc2nc(COc3ccccc3)no2)C1 (stereo not drawn)	33	-	32	-	-	-	-	-
NC(=O)CNC(=O)C1CC2(CC(c3cccc([N+](=O)[O-])c3)=NO2)CN1C(=O)c1ccccc1 (stereo not drawn)	.	.	.	.	-	.	.	.
